Assay results taken from PubChem BioAssay AID504608 (National Center for Advancing Translational Sciences (NCATS), 2011).
Calls of active or inactive are those of the source. Calls come from the whole dose curve; as a rule, active = well fitted inhibition curve with a large enough effect; inconclusive = small, poorly fitted or top-dose-only effect; inactive = flat fitted curve, though single readings scatter.

Test: Quantitative high throughput screen for delayed death inhibitors of the malarial parasite plastid, 48 hour incubation.
Settings: P. falciparum in erythrocytes, luciferase growth
Text: NIH Molecular Libraries Probe Production Network [MLPCN] NIH Chemical Genomics Center [NCGC] MLPCN Grant: R21 NS059500 Assay Provider: David Fidock and Eric Ekland, Columbia University The goal of this screen is to discover new antimalarial compounds that act by inhibiting the development of the apicoplast in the malarial parasite Plasmodium falciparum. The biochemical processes that make this organelle essential for erythrocytic stage parasites are not well understood. However, antibiotics, such as azithromycin and tetracycline, which target the apicoplast translational machinery, have a potent antimalarial effect. […] We have developed a cell-based assay that measures parasite growth based on the expression of an integrated copy of a firefly luciferase reporter. To detect small molecules that cause this 'delayed death' phenotype, erythrocytes infected with the luciferase-expressing parasites were incubated with compounds for either one or two generations, corresponding to 48 and 96 hours, respectively. Compounds that inhibit parasite growth in the second generation, but not the first, should be enriched in antimalarials that target the apicoplast. Growth inhibition is detected by a decrease in luciferase activity
Four microliters of culture medium (RPMI 1640 with 0.5% w/v Albumax (GIBCO), 24 mM sodium bicarbonate and 10 ug/mL gentamycin) were dispensed by a Multi-drop Combi into white solid 1536-well plates (Grenier) and 23 nL compound was added by a pin tool. Four microliters of infected erythrocytes (2% hematocrit, 0.1% parasitemia final concentration) in culture medium were dispensed and the plates incubated for 48 hours at 37 C in 5% CO2. Two microliters of luciferase detection reagent was added and luminescence was detected by a ViewLux (PerkinElmer) reader
With `COCCOC(=O)N(C)C[C@@H]1OCCCC[C@H](C)Oc2ccc(NC(=O)Nc3ccccc3)cc2C(=O)N([C@@H](C)CO)C[C@H]1C` the Potency was 14.2 µM (active).
With `COc1ccc(COC[C@H](C)N2C[C@@H](C)[C@H](CN(C)S(=O)(=O)c3ccc(F)cc3)OCCCC[C@H](C)Oc3ccc(NC(=O)Nc4ccccc4)cc3C2=O)cc1` the Potency was 0.0036 µM (active).
With `C[C@@H]1CN([C@@H](C)CO)C(=O)c2cc(NC(=O)Nc3ccccc3)ccc2O[C@@H](C)CCCCO[C@H]1CN(C)C(=O)Oc1ccccc1` the Potency was 5.04 µM (active).
